# Assay results from the supplement of paper PMC8047044.
# Where a name gives a salt, the structure may show the parent alone. ± gives the standard deviation of the averaged measurements.
# Test system: Neuro-2a
# Experiment: neurite formation score, plate-normalized to DMSO control mean 5.04 (score (0-8 scale)); higher = more or longer neurites
# Details: 1 µM
# Method: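 Neuro-2a mouse neuroblastoma cells in PLL-coated 96-well plates were pre-treated for 1 h in DMEM(+) with each kinase inhibitor at 1 µM, then switched to serum-free DMEM(-) with inhibitor to induce neurite outgrowth and fixed about 2-3 h later. Three blinded observers scored neurite formation from 0 (no neurites) to 8 (long neurites on almost all cells).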
row,SMILES,neurite formation score
1,COc1ccc(S(=O)(=O)N(C(C)=O)c2ccccc2/C=C/c2cc[n+]([O-])cc2)cc1,0.569
2,CNC(=O)c1nn(C)c2c1C(C)(C)Cc1cnc(Nc3ccc(N4CCN(C)CC4)cc3)nc1-2,3.29
3,CN(C)C1CCN(C(=O)c2ccc(NC(=O)Nc3ccc(-c4nc(N5CCOCC5)nc(N5CCOCC5)n4)cc3)cc2)CC1,4.14
4,"CC[C@H](Nc1ncnc2[nH]cnc12)c1nc2cccc(F)c2c(=O)n1-c1ccccc1 [CAL-101 (Idelalisib, GS-1101)]",4.57
5,Cc1c(Cn2c(C)nc3c(C(=O)O)cc(N4CCOCC4)cc32)cccc1C(F)(F)F,4.88
6,Brc1c(Br)c(Br)c2n[nH]nc2c1Br,5.47
7,Cc1ccc(NC(=O)c2ccc(CN3CCN(C)CC3)cc2)cc1Nc1nccc(-c2cccnc2)n1 [Imatinib Mesylate (STI571)],4.91
8,CCN(CC)CCNC(=O)c1c(C)[nH]c(/C=C2\C(=O)Nc3ccc(F)cc32)c1C [Sunitinib],5.63
9,CC(=O)c1c(C)c2cnc(Nc3ccc(N4CCNCC4)cn3)nc2n(C2CCCC2)c1=O,4.57
10,Cc1nc(Nc2ncc(C(=O)Nc3c(C)cccc3Cl)s2)cc(N2CCN(CCO)CC2)n1,1.57
11,CO[C@H]1C[C@@H]2CC[C@@H](C)[C@@](O)(O2)C(=O)C(=O)N2CCCC[C@H]2C(=O)O[C@H]([C@H](C)C[C@@H]2CC[C@@H](OCCO)[C@H](OC)C2)CC(=O)[C@H](C)/C=C(\C)[C@@H](O)[C@@H](OC)C(=O)[C@H](C)C[C@H](C)/C=C/C=C/C=C/1C [Everolimus (RAD001)],4.57
12,COc1ccc(-c2cc3c(C)nc(N)nc3n([C@H]3CC[C@H](OCCO)CC3)c2=O)cn1,3.96
13,Cc1cc(NC(=O)c2cccc(NC(=O)/C=C/CN(C)C)c2)ccc1Nc1nccc(-c2cccnc2)n1,5.36
14,C#Cc1cccc(Nc2ncnc3cc4c(cc23)OCCOCCOCCO4)c1 [Icotinib],4.8
15,O=C(Nc1nc2cccc(-c3ccc(CN4CCS(=O)(=O)CC4)cc3)n2n1)C1CC1,4.88 ± 0.58
16,Nc1ccc(C(=O)Nc2cccc(-c3nc(N4CCOCC4)c4oc5ncccc5c4n3)c2)cn1,4.54
17,C=CC(=O)Nc1ccc(CN2C(=O)N(c3cc(OC)cc(OC)c3)Cc3cnc(Nc4ccc(N5CCN(C)CC5)cc4)nc32)cc1,4.63
18,Cc1ccc(-c2nn(C(C)(C)C)c3ncnc(N)c23)cc1,2.9
19,COc1cc(Nc2ncc(F)c(Nc3ccc4c(n3)NC(=O)C(C)(C)O4)n2)cc(OC)c1OC,5.63
20,COc1cc2ncnc(Nc3ccc(F)c(Cl)c3)c2cc1NC(=O)/C=C/CN1CCCCC1,4.9
21,CC(C)n1nc(-c2ccc3oc(N)nc3c2)c2c(N)ncnc21,3.96
22,CN1CCN(c2ccc3nc(-c4c(N)c5c(F)cccc5[nH]c4=O)[nH]c3c2)CC1 [Dovitinib Dilactic acid],4.96
23,O=C(O)c1ccc(-c2c[nH]c3ncc(-c4ccccc4)cc23)cc1C1CCCC1,5.29
24,CNC(=O)c1cc(Oc2ccc(NC(=O)Nc3ccc(Cl)c(C(F)(F)F)c3)c(F)c2)ccn1 [Regorafenib],5.24
